The full ranking holds about 33,000 sequences; the median of “E-score (-0.5 to 0.5)” is about -0.011, and the highest 2% start at about 0.28. What follows is part of a selection rich in the highest values, with near analogues and random picks from the rest.
Biological target: T1, Gcr1 (UniProt P07261)
T1 sequence: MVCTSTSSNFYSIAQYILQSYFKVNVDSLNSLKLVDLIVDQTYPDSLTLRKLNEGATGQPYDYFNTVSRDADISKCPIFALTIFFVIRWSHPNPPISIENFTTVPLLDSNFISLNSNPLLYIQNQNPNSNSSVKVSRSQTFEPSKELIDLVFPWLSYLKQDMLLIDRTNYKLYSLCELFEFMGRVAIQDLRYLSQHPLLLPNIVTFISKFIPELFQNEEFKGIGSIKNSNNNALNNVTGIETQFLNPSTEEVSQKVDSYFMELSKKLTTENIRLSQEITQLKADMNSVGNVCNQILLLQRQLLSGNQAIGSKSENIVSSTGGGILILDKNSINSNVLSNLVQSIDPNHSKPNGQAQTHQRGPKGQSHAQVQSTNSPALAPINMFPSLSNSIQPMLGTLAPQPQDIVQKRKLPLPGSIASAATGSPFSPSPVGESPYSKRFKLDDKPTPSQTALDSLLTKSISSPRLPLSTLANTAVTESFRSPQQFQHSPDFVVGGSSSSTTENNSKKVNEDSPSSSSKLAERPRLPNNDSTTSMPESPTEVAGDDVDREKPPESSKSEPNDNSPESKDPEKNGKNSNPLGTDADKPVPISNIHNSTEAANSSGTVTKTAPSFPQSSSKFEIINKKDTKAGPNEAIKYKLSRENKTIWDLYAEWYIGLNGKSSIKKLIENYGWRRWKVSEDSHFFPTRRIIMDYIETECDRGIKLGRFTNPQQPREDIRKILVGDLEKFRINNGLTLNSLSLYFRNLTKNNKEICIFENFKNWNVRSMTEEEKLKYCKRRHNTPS
Assay: PBM E-score (8-mer binding enrichment) (E-score (-0.5 to 0.5)); higher = stronger / more preferred TF binding
Details: protein concentration: 100 nM; construct: GST-full length
Protocol: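 Universal 'all 10-mer' protein binding microarrays (Agilent AMADID 015681) probed with GST-tagged S. cerevisiae TFs (full-length or DBD) made by in vitro transcription/translation (PURExpress), about 100-200 nM. Bound TF was detected with fluorescent anti-GST. Each ungapped 8-mer (which stands for itself and its reverse complement) is scored by the PBM enrichment score (E-score), a modified Wilcoxon-Mann-Whitney statistic from -0.5 to +0.5, computed with the Universal PBM Analysis Suite. Scale: above 0.35 generally sequence-specific binding.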

Compared with CGGCATAC, AGGCATCA is lower in “PBM E-score” value: -0.113 for the first, -0.162 for the second.

Compared with CGGCATCC, CGGCATCA is lower in “PBM E-score” value: 0.444 for the first, 0.223 for the second.

Going from AGGCATCG to AGGCATCC, the “PBM E-score” value rises from 0.0175 to 0.387.

Going from ACGCCTCA to AGGCTGCC, the “PBM E-score” value rises from -0.137 to 0.382.

First: CGGCTCCC
Second: CGGCTCCA
The “PBM E-score” value of the first is higher: 0.34 for the first, 0.0712 for the second.

Going from AGGCTGCA to AGGCTCCC, the “PBM E-score” value rises from -0.0233 to 0.24.

Compared with CGGCTGCA, CGGCTGCC is higher in “PBM E-score” value: 0.0568 for the first, 0.376 for the second.

Going from AGGCTGCG to CTGCTGCC, the “PBM E-score” value falls from 0.138 to -0.0289.

Compared with CTGTCTTA, CGCCATAC is higher in “PBM E-score” value: 0.0396 for the first, 0.127 for the second.

Going from TACCAGCA to ACCCAGGT, the “PBM E-score” value rises from 0.0312 to 0.0419.

Compared with CAACGCTG, ATTTTTCA is higher in “PBM E-score” value: -0.0977 for the first, 0.1 for the second.

Going from ACGGCTCT to AAATGGCT, the “PBM E-score” value rises from -0.00284 to 0.0656.

First: ACTCACCC
Second: ATGGAAGG
The “PBM E-score” value of the first is higher: -0.126 for the first, -0.201 for the second.

Compared with GTGGAAGA, CTGGAAGC is higher in “PBM E-score” value: 0.172 for the first, 0.45 for the second.

Going from ATGGAAGC to ATGGAAGA, the “PBM E-score” value falls from 0.344 to -0.0302.

First: CTGGAAGA
Second: CCATGGGC
The “PBM E-score” value of the first is higher: 0.0722 for the first, 0.0107 for the second.

First: ACCCCTGA
Second: CCTGGTCG
The “PBM E-score” value of the first is higher: 0.0403 for the first, -0.127 for the second.

Going from TCCCACGA to GGCACCAA, the “PBM E-score” value rises from 0.244 to 0.335.

Compared with CGCACCTA, GGCACCTA is higher in “PBM E-score” value: 0.0792 for the first, 0.281 for the second.

First: AGCACCTA
Second: GGCACCAC
The “PBM E-score” value of the first is lower: 0.241 for the first, 0.249 for the second.

Going from TGCACCAA to CCACAAAC, the “PBM E-score” value rises from -0.133 to 0.19.

Going from ATGCATCC to ATGAAATG, the “PBM E-score” value rises from -0.00178 to 0.104.

First: TCCCCAAA
Second: AGGGCGCA
The “PBM E-score” value of the first is higher: 0.226 for the first, -0.0301 for the second.

Going from CGGGCGCA to CGGGCGGC, the “PBM E-score” value falls from 0.0492 to 0.0469.

First: CGGGCGCC
Second: AGGGCGCC
The “PBM E-score” value of the first is higher: 0.421 for the first, 0.399 for the second.

Compared with AGGGCGCG, ATTAAGGG is lower in “PBM E-score” value: 0.194 for the first, 0.0551 for the second.

Going from ATTATCCG to TACCTGAA, the “PBM E-score” value rises from 0.00436 to 0.0937.

Compared with ATCAGGAG, CTCTCCAA is lower in “PBM E-score” value: 0.0606 for the first, -0.0761 for the second.

Compared with AGTGTCAG, CCAGATAC is higher in “PBM E-score” value: -0.142 for the first, 0.294 for the second.

Compared with ACAGATTC, GCAGATAC is lower in “PBM E-score” value: 0.176 for the first, 0.0819 for the second.

First: CCAGATTA
Second: CCAGATAA
The “PBM E-score” value of the first is higher: 0.233 for the first, 0.0427 for the second.

Going from CCAGATTC to CCCTGCCA, the “PBM E-score” value falls from 0.326 to 0.0623.

Going from CCGCGCAG to AGGGATTG, the “PBM E-score” value rises from -0.219 to 0.0467.

Going from GTGCACTA to AGCTGGCA, the “PBM E-score” value rises from -0.146 to 0.0163.

Compared with AAAGCTCC, CAAGCTGA is lower in “PBM E-score” value: -0.0149 for the first, -0.139 for the second.

Going from GAAGCTTA to GAAGCTGA, the “PBM E-score” value rises from 0.136 to 0.322.

Compared with GAAGCTTC, GAAGCTCA is lower in “PBM E-score” value: 0.339 for the first, 0.224 for the second.

Going from GAAGCGGA to GAAGCTCC, the “PBM E-score” value falls from 0.328 to 0.309.

Going from CAAGCTTC to CAAGCGGA, the “PBM E-score” value falls from 0.232 to -0.137.

Compared with TAAGCGGA, AAAGCTGA is higher in “PBM E-score” value: -0.143 for the first, 0.113 for the second.

Going from ATGGGCTC to TCGGTGAA, the “PBM E-score” value falls from 0.102 to -0.0389.

Going from GACCATAC to CACAGCTA, the “PBM E-score” value falls from 0.159 to -0.0538.

Compared with AAAACGCT, TACCCGGA is higher in “PBM E-score” value: -0.0686 for the first, -0.0492 for the second.
